Our source for the Inhibition values is ChEMBL document CHEMBL1157539, “Thousands of chemical starting points for antimalarial lead identification” (Nature, 2010).

Values joined by “and” are separate entries in the source; they are usually repeats but may differ in a detail not shown here. Identical values can stand only once.

The experiment concerns HepG2. In words: GSK_TCMDC: Percent inhibition of human HepG2 cell line. Test compounds present at 10uM. The class given is functional.
Usually Inhibition stands for the share of the control response that was lost under treatment. As for `Cc1[nH]c2ccccc2c1C1=CCN(CCCCC2(C)C(=O)Nc3ccccc32)CC1` (stereo not drawn), the Inhibition came to 8%.

As for `COc1ccc(O)c(CN2CCN(c3cc(C)ccc3C)CC2)c1`, the Inhibition is 7%. As to `O=C(/C=C/c1ccc(Cl)c(Cl)c1)N1CCC(CN2CCC(c3c[nH]c4ccccc34)C(O)C2)CC1` (stereo not drawn), the Inhibition stood at 37%. On to `CC(Cc1ccc(C2=CCNCC2)cc1)NCC(O)c1cccc(C(F)(F)F)c1.Cl` (stereo not drawn), for which the Inhibition amounted to 27%. The molecule `O=C(/C=C/c1cc(F)cc(C(F)(F)F)c1)N1CCC(CN2CCC(c3c[nH]c4ccccc34)CC2)CC1` yielded an Inhibition of 32%. `O=C(/C=C/c1ccc(Cl)c(Cl)c1)N1CCC(CN2CCC(c3cn(CC(=O)N4CCCCC4)c4ccccc34)CC2)CC1.O=C(O)C(F)(F)F` showed an Inhibition of 52%. `CC[C@H]1CN2CC[C@H]1C[C@H]2[C@H](O)c1cc(N2CCC3CCCCC3C2)nc2ccc(OC)cc12` (stereo partly drawn) gave an Inhibition of 50%. As for `Cc1[nH]c2ccc(O)cc2c1C1CCN(CC2CCC(NC(=O)/C=C/c3ccc(Cl)c(Cl)c3)CC2)CC1` (stereo not drawn), the figure is 19%; as for `CC(Cc1ccc(SCCSc2ccccc2)cc1)NCC(O)c1cccc(Cl)c1` (stereo not drawn), 4%; as for `COc1cccc(O)c1CNCC(O)c1cccc(C(F)(F)F)c1` (stereo not drawn), 31%. The molecule `CCCCCC(C)C(C)c1cc(O)c2c(c1)OC1(C(C)C)CC(O)C(C)C2C1` (stereo not drawn) yielded an Inhibition of 1%.

Regarding `Cc1c(C)c2c(c(C)c1O)CC[C@](C)(C(=O)N1CCC(CN3CCC(c4c[nH]c5ccccc45)CC3)CC1)O2`, the Inhibition stood at 29%.

Molecule `CCc1ccc(CC(C)NCC(O)c2ccccc2)cc1.O` (stereo not drawn) came in with an Inhibition of 0%. `CC(Cc1ccc(S(=O)(=O)N(C(C)C)C(C)C)cc1)NCC(O)c1cccc(C(F)(F)F)c1.Cl` (stereo not drawn) yielded an Inhibition of 21%. On to `CC(C)CN1CCC(N(C)c2cc(NC(=O)c3cccc(F)c3)ccn2)CC1.O=C(O)C(F)(F)F`, for which the Inhibition is reported as 8%. For the molecule `Cc1cccc(C(=O)Nc2ccnc(N(C)C3CCN(Cc4cccc(O)c4)CC3)c2)c1.O=C(O)C(F)(F)F`, the Inhibition is on record as 5%. The same measure for `O=C(NC1CCC(CN2CCC(c3c[nH]c4ccccc34)CC2)CC1)c1cc2ccccc2o1` (stereo not drawn): 34%. `O=C(/C=C/c1ccc(Cl)c(Cl)c1)NC1CCC(CN2CCC(c3c[nH]c4ccccc34)C(O)C2)CC1` (stereo not drawn) yielded an Inhibition of 30%. As for `CC(=O)Nc1ccc2[nH]cc(C3CCN(CC4CCC(NC(=O)/C=C/c5ccc(Cl)c(Cl)c5)CC4)CC3)c2c1` (stereo not drawn), the figure is 10% and 18%; as for `COCCNCc1cccc(-c2cccc(CN(C(=O)Nc3ccccc3)C3CCN(Cc4ccccc4)CC3)c2)c1.O=C(O)C(F)(F)F`, 28%; as for `COc1cc2nc(N(C)C3CCN(Cc4ccccc4)CC3)nc(N)c2cc1OC`, 19%.

The molecule `Cc1cc(O)cc2c(C3CCN(CC4CCN(C(=O)/C=C/c5ccc(Cl)c(Cl)c5)CC4)CC3)c[nH]c12` had an Inhibition of 33%. On to `Cc1c(C)c2c(c(C)c1O)CC[C@@](C)(C(=O)N1CCC(CN3CCC(c4c[nH]c5ccccc45)CC3)CC1)O2`, for which the Inhibition stood at 21%. The same measure for `Cc1ccc(C)c(N2CCN(Cc3ccccc3O)CC2)c1`: 11%; for `Oc1cccc(C2CCCN(Cc3cccc4cc[nH]c34)C2)c1` (stereo not drawn): 16%; for `CCC(C)CN1CCC(N(C)c2cc(NC(=O)c3cccc(C)c3)ccn2)CC1.O=C(O)C(F)(F)F` (stereo not drawn): 1%.

`O=C(NC1CCC(CN2CCC(c3c[nH]c4ccccc34)CC2)CC1)c1cnn(-c2ccccc2)c1-c1ccccc1Cl` (stereo not drawn) showed an Inhibition of 66%.

`Cc1ccccc1CNCC(O)c1cccc(C(F)(F)F)c1` (stereo not drawn) displayed an Inhibition of 5%.

`CNCCN(C)C(=O)Oc1c(Br)c(C)nc(C)c1-c1ccc(Oc2ccc(OC(F)(F)F)cc2)cc1.Cl` displayed an Inhibition of 19%. The molecule `Cc1cccc2c(C3CCN(CC4CCC(NC(=O)/C=C/c5ccc(Cl)c(Cl)c5)CC4)CC3)c[nH]c12` (stereo not drawn) displayed an Inhibition of 97%. Molecule `CCCCCCC(C)(C)c1cc(O)c2c3c(c(=O)oc2c1)CCN(Cc1ccccc1)C3.Cl` returned an Inhibition of 3%. With `Cc1[nH]c2ccccc2c1C1=CCN(CCCCCC23CCCc4cccc(c42)NC3=O)CC1` (stereo not drawn), the Inhibition is 11%. As for `CN1CC=C(C=Cc2c[nH]c3ccccc23)CC1`, the figure is 14%. Take `CN1CC=C(c2c[nH]c3ccc(OCc4ccccc4)cc23)CC1`: the Inhibition came to 0%.

On to `NCc1cccc(-c2cccc(CN(C(=O)Nc3ccccc3)C3CCN(Cc4ccccc4)CC3)c2)c1.O=C(O)C(F)(F)F`, for which the Inhibition is 3%. The same measure for `Cc1[nH]c2ccc(O)cc2c1C1CCN(CC2CCC(NC(=O)/C=C/c3c(Cl)cccc3Cl)CC2)CC1` (stereo not drawn): 25%; for `CC[C@H]1CN2CC[C@H]1C[C@H]2[C@H](O)c1cc(-c2ccccc2C(F)(F)F)nc2ccc(OC)cc12.Cl`: 0%; for `CC(=O)N(Cc1ccccc1-c1ccc(CNCCc2ccccc2)cc1)C1CCN(Cc2ccccc2)CC1.O=C(O)C(F)(F)F`: 24%.
